SARS PLpro yeast – SARS-CoV PLP inhibition in yeast | S. cerevisiae expressing SARS-CoV PLpro, growth rescue | Potency, µM (doses to about 32.9 µM), inactives show at the highest dose activity, positive = growth rescue, hits mostly activators | 330,000 compounds, 0.19% hits | AID 485353; calls by dose curve; further: 0% is about no effect; nearly all actives have a fitted effect of over 55% in size
Sm TGR block – inhibitors of Schistosoma mansoni thioredoxin glutathione reductase. 360,000 compounds, 3% hits. Q962Y6. Potency, µM (titrated, usually from 114 µM), for the others: at the top dose activity change, negative = inhibition, actives largely listed as inhibitors. purified TGR, DTNB reduction, TNB absorbance 405 nm; active means well fitted inhibition curve with a large enough effect; inconclusive means small, poorly fitted or top-dose-only effect; inactive means no such curve, though single readings can be large or run the other way; further: on the % scale 0 is the no-effect control and ±100 the full control effect; nearly all actives have a fitted effect of over 60% in size
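TGR 20 nM + NADPH 100 uM (dispensed conc.), cpd preinc 15 min RT; start with NADPH (500 uM addition) then DTNB (15 mM addition). Kinetic TNB absorbance, 405 nm filter. Four-parameter Hill fit across titration.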
* marks the source's active call; other numbers are inactive results; ? = inconclusive; · = not tested or not shown; [ ] = dose if it differs, or a comment. An excerpt weighted towards active compounds, which were near 3% of everything screened. Potency means the concentration at half of the fitted maximal effect.

SMILES	SARS PLpro yeast	Sm TGR block
Cc1ccc(-c2nc3scc(CCNS(=O)(=O)c4c(C)noc4C)n3n2)cc1	·	-3%
CCc1ccccc1NC(=O)Cn1c(=O)oc2ccccc21	·	0%
CN1CCN(Cc2c(O)ccc3c(-c4ccccc4)cc(=O)oc23)CC1	-3%	32µM*
Cc1ccc(S(=O)(=O)N(C)C(C)CCc2ccco2)cc1 (centres undefined)	7%	50µM*
O=C(O)CCc1ccc(-c2cccs2)n1Cc1ccco1	-3%	?
Cc1nnsc1C(=O)N1CCN(c2ccc(F)cc2)CC1	0%	0%
NC(=O)CSCc1cccc(Br)c1	-1%	2%
Cc1ccc(C)c(CN2C(=O)c3ccccc3S(=O)(=O)c3ccc(C(=O)N4CCc5ccccc54)cc32)c1	·	-5%
CCCN(C(=O)c1cc(S(=O)(=O)N2CCc3ccccc32)cn1C)c1ccc(OCC)cc1	·	-2%
CCCC(=O)N(C1CC(C)C(C#N)(C#N)C1(C#N)C#N)N(C)C (centres undefined)	-2%	2µM*
Cc1ccc(-c2cc(-c3ccc(F)cc3)c(C#N)c(N)n2)o1	-43%	20µM*
CC(=O)Nc1ccc(-c2csc(N/N=C\c3ccncc3)n2)cc1	1%	?
COc1ccc(S(=O)(=O)c2cc(NS(=O)(=O)c3ccc(Cl)cc3)c(C)c(C)c2O)cc1	·	-23%
CCCC[C@]12Cc3cc(C#N)ccc3C(O1)c1c(cc(-c3ccccc3)oc1=O)O2	-2%[6.58 µM]	?
CCOCCCn1c(SCC(=O)Nc2ccc(F)cc2)nc2c(sc3ccccc32)c1=O	·	-7%
Cc1ccccc1OCCNC(=S)Nc1ccccc1	6%	-14%
Cc1cccc(C2c3[nH]c4ccccc4c3CCN2Cc2cccn2-c2ncccn2)c1 (centres undefined)	-1%	·
Oc1ccc(Cl)cc1C=Nc1ccc(Br)cc1	5%	-22%
COc1ccc2c(C)c(CCC(=O)NCCc3ccc(OC)c(OC)c3)c(=O)oc2c1	·	3%
O=C(CCSc1nc(-c2ccco2)cc(C(F)(F)F)n1)N1CCN(c2ccccn2)CC1	-4%	?
Cc1nnc(NC(=O)c2nc(SCc3ccccc3F)ncc2Cl)s1	·	2%
COc1ccc(NC(=O)COC(=O)c2ccc([N+](=O)[O-])o2)cc1Cl	-11%	25µM*
COc1ccccc1N1CCN(C(=O)/C=C/c2ccccc2)CC1	-12%	3%
COc1ccccc1N1CCN(/N=C/C=C\c2ccco2)CC1	-8%	40µM*
CN1CCN(C(=O)c2ccc(CS(=O)(=O)c3c(Cl)cccc3Cl)o2)CC1	?	-10%
SMILES	SARS PLpro yeast	Sm TGR block
Cc1cc(SCC(=O)NCc2ccc(Cl)cc2)nc(=O)[nH]1	·	7%
CCN(CC(=O)NCc1cccs1)C(=O)c1ccc([N+](=O)[O-])o1	-3%	45µM*
CC(=O)c1ccc(N2CCN(C(=O)Nc3cn(CC(C)C)c(=O)c4ccccc34)CC2)cc1	·	-7%
Cc1ccc(/C=C/C(=O)N2CCN(c3ccc(F)cc3)CC2)o1	-20%	50µM*
CCCCN(C)CCNC(=O)C1CCN(c2nc3ccc(CC)cc3s2)CC1	·	0%
CCc1ccc(CCC(=O)Nc2nccs2)o1	-10%	32µM*
CCOc1ccc(NC(=O)CN2CCN(CC(=O)c3ccc(OCC)cc3)CC2)cc1	-13%	22µM*
O=C1NC(=O)C(=C/C=C/c2coc3ccc(Br)cc3c2=O)C(=O)N1	2%	0.79µM*
CCOc1ccc(C(=O)c2cn(Cc3ccccc3)c3c(F)cc(F)cc3c2=O)cc1	·	1%
CC(=O)N(CCC(c1ccco1)C(C)C)Cc1ccc(Cl)cc1 (centres undefined)	1%	20µM*
Nc1cc(=O)nc(SCC(=O)Nc2cccc(Cl)c2)n1CCc1ccccc1	·	1%
Cc1cccc(OCC(=O)NN2C(=O)C3C4C=CC(O4)C3C2=O)c1 (centres undefined)	0%	·
CCN(CC)S(=O)(=O)c1ccc(Cl)c(NC(=O)COc2ccc(OC)cc2[N+](=O)[O-])c1	-8%	-5%
CCN(CC)CCN(C(=O)c1ccc(C(=O)OC)cc1)c1nc2ccc(Cl)cc2s1	·	2%
CCCCCCn1c(-c2ccco2)nc2oc3cc(OC)ccc3c(=O)c2c1=O	-13%	-30%
c1coc(Cn2c(-c3ccco3)nc3ccccc32)c1	-3%	?
COc1cc(NC(=O)CC(c2cccs2)N2Cc3ccccc3C2=O)cc(OC)c1OC (centres undefined)	·	-1%
Cc1cc2c3c(c1)C(C)CC(C)(C)N3C(=O)C2=O (centres undefined)	-1%	·
CN(C)S(=O)(=O)c1ccc(C(=O)NCCN2C(=O)S/C(=C\c3cccnc3)C2=O)cc1	-1%	-17%
CC1(C)CC(=O)C(C=NCCN2CCN(C(=O)C34CC5CC(CC(C5)C3)C4)CC2)=C(O)C1	0%	25µM*
Cc1cc(=O)oc(C)c1C(=O)NCCCN1CCN(c2ccccc2F)CC1	-1%	35µM*
CSc1oc(-c2ccc(F)cc2)nc1S(=O)(=O)c1ccc(Br)cc1	·	8%
Cc1cccc(Cn2cccc2CNS(=O)(=O)c2ccc(C)c(C)c2)c1	·	-5%
CCC1CCCCN1CC(=O)c1c(C)[nH]c2cc(C)ccc12 (centres undefined)	-2%	45µM*
O=C(COCc1cc(-c2ccc(F)cc2)on1)Nc1cc(Cl)cc(Cl)c1	·	8%
SMILES	SARS PLpro yeast	Sm TGR block
CC(C)Oc1ccc(CCC(=O)N/N=C/c2ccc3c(c2)OCO3)cc1	0%	13%
COc1ccc(NC(=S)NC(NC(=O)c2ccccc2Cl)C(Cl)(Cl)Cl)c([N+](=O)[O-])c1 (centres undefined)	5%	-3%
C/C(CC(=O)Nc1ccc(N(C)C)cc1)=N\NC(=O)c1ccccc1O	-5%	45µM*
CC1CCN(c2nnc(-n3cccc3CNc3cccc(F)c3)s2)CC1	·	-4%
CCN(CC)c1c([N+](=O)[O-])ncn1C	-6%	-13%
O=S(=O)(c1ccccc1)c1nc(-c2ccco2)oc1SCc1ccc(F)cc1	·	-4%
O=C(CN1CCN(S(=O)(=O)c2ccc(Cl)cc2)CC1)c1ccc(O)c(O)c1	-2%	20µM*
Cc1cc(C)cc(Nc2cc(C(=O)NCc3ccccc3)c3ccccc3n2)c1	·	35µM*
O=C(OCc1ccc2c(c1)OCO2)c1ccc(S(=O)(=O)N2CCCC2)cc1	-9%	0%
CCOc1ccc(NC(=O)c2ccc(-c3nc(COc4ccccc4)c(C)o3)cc2)cc1	·	-2%
COc1cc(OC)c(NC(=O)c2noc3c2CSc2ccccc2-3)cc1Cl	·	2.5µM*
CCOC(=O)c1[nH]c(Cc2[nH]c(C(=O)OCC)c(C)c2CCC(=O)OC)c(CCC(=O)OC)c1C	3%	7.9µM*
O=C(/C=C\c1ccco1)Nc1nc(-c2ccccc2)cs1	-49%	?
Cc1ccc(-c2nc3s/c(=C\c4ccco4)c(=O)n3n2)cc1	-3%	?
COc1cccc(C(=O)NC(=S)Nc2cccnc2)c1	-19%	56µM*
Cc1cccc(NC(=O)C2CC(=O)n3ncnc3N2)c1 (centres undefined)	-5%	2%
COC(=O)c1nc(NC(=O)c2ccccc2Cl)n[nH]1	3%	-27%

Screening data: PubChem, National Center for Advancing Translational Sciences (NCATS)
